An excerpt weighted towards active compounds, which were near 1.5% of everything screened.
TcdB GH inh – TcdB glycohydrolase inhibitors, primary screen, biochemical, single point, plate reader. Toxin B (Clostridioides difficile), P18177. TcdB glycohydrolase enzymatic assay. 0.24% of 350,000 active. inhibition, % at 9.99 µM; in the data active = inhibition above about 10%
VHR inh abs – VHR1 phosphatase inhibitors, primary screen, biochemical, absorbance, uHTS; Dual specificity protein phosphatase 3 (Homo sapiens), P51452; recombinant VHR phosphatase, pNPP absorbance; inhibition, % at 13.3 µM; 0.52% of 290,000 active; AID 1654, 2009; in the data active = inhibition above about 50%
Target sequence (P51452 whole entry, looked up): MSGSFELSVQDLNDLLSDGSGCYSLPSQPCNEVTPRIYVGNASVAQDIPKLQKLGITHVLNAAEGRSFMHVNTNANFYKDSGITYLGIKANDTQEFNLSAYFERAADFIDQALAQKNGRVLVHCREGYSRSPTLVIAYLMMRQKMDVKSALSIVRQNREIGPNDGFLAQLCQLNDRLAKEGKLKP
BH1578 lux ind – inducers of Vibrio cholerae quorum light production without autoinducers, primary screen, BH1578 luxS cqsA deficient, single point. activation, % at 18.7 µM. AID 588436, 2011. 0.16% of 350,000 active. V. cholerae BH1578 lux reporter, luminescence, 6 h; in the data active = activation mostly above about 9.7%, no sharp cut-off
PriA SSB inh – inhibitors of Klebsiella pneumoniae PriA binding to SSB C-terminal tail, primary screen, biochemical, AlphaScreen; PriA–SSB C-terminal tail interaction (Klebsiella pneumoniae); AlphaScreen SSBct-PriA binding, biotinylated peptide; inhibition, % at 33 µM; 0.6% of 430,000 active; AID 1272365, 2023; in the data active = inhibition mostly above about 37%, no sharp cut-off; inactive = mostly below about 20%;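 also: plate controls were negative control peptide for no effect and reference peptide for full effect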
CCHFV vOTU inh – CCHFV vOTU protease inhibitors, primary screen, biochemical, Pep-AMC substrate, fluorescence | inhibition, % at 11.5 µM | Crimean-Congo hemorrhagic fever virus L polyprotein viral ovarian tumor (vOTU) protease … | 0.55% of 370,000 active; in the data active = inhibition above about 30%; also: 0% = vehicle wells with enzyme and 100% = no enzyme wells
PrPC TRFRET – inhibitors of human cell surface prion protein PrPC, primary screen, cell-based, TR-FRET; Major prion protein (Homo sapiens), P04156; TR-FRET read-out; inhibition, % at 13.8 µM; 0.43% of 370,000 active; AID 720596, 2013; in the data active = inhibition above about 24%; also: 0% = median of the test wells and 100% = reference compound wells
Numbers without * were called inactive.

Screening O=C(CSc1ccc(Cl)cc1)Nc1nnc(-c2ccccn2)o1 returned PriA SSB inh 35.0*.
For CN(CC(=O)Nc1c(Cl)cccc1Cl)C(=O)c1cccc(-n2cccc2)c1 the results were TcdB GH inh -2.9, BH1578 lux ind -17.1, PriA SSB inh -2.5, CCHFV vOTU inh -4.0 and PrPC TRFRET 0.0.
Screening CCc1c(C)sc(NC(=O)c2cccs2)c1C(=O)OC(C)C returned VHR inh abs -18.8, BH1578 lux ind inactive, PriA SSB inh -21.8, CCHFV vOTU inh -19.3 and PrPC TRFRET -6.4.
`CC(=O)NCCc1nc2ccccc2n1Cc1ccccc1` gave TcdB GH inh 1.0, VHR inh abs 16.6, BH1578 lux ind -0.2, PriA SSB inh 97.0*, CCHFV vOTU inh 2.0 and PrPC TRFRET -2.4.
`CN(C)CCCNC(=S)N(CCCO)Cc1cc2cc3c(cc2[nH]c1=O)OCO3` gave TcdB GH inh 1.1, VHR inh abs 20.0, BH1578 lux ind inactive, PriA SSB inh -9.9, CCHFV vOTU inh -4.6 and PrPC TRFRET 4.8.
For O=C(NCC(c1ccco1)N1CCCC1)c1ccc(Cl)cc1 (centres undefined) the results were VHR inh abs 6.3, BH1578 lux ind inactive, PriA SSB inh -16.0, CCHFV vOTU inh 0.7 and PrPC TRFRET 2.3.
For O=C(NN=Cc1cc(Br)c(O)c(Br)c1)c1ccccc1NS(=O)(=O)c1cccs1 the results were TcdB GH inh 13.5*, BH1578 lux ind inactive, PriA SSB inh -3.2, CCHFV vOTU inh 3.8 and PrPC TRFRET -1.8.
`O=C(O)/C(=C\c1cccc(F)c1)c1ccc(S(=O)(=O)N2CCCCC2)s1` gave TcdB GH inh -1.0, VHR inh abs -6.1, BH1578 lux ind -0.8, PriA SSB inh -1.5, CCHFV vOTU inh -0.4 and PrPC TRFRET -5.0.
Cc1nn(-c2ccc(N3CCN(S(=O)(=O)c4cccc(Br)c4)CC3)nn2)c(C)c1C was read as PriA SSB inh 6.0.
COC(=O)c1ccccc1C(=O)N(Cc1cccnc1)c1nc2ccc(F)cc2s1 was read as PriA SSB inh 8.0.
CCCCC[C@H](C)N1C[C@H](COCc2ccccc2)Oc2cc(N3CC[C@@H](O)C3)ccc2S1(=O)=O was read as TcdB GH inh -0.7, CCHFV vOTU inh 15.4 and PrPC TRFRET 7.6.
Screening COC(=O)N1CCC(CNC(=O)c2ccccc2S(=O)(=O)C(F)F)CC1 returned PriA SSB inh -14.0.
Cc1cc(C)c(S(=O)(=O)N2CCOC2CNC(=O)C(=O)NCCCn2ccnc2)c(C)c1 (centres undefined) was read as TcdB GH inh 0.4, VHR inh abs 4.8, BH1578 lux ind -0.3, PriA SSB inh 49.8*, CCHFV vOTU inh 3.0 and PrPC TRFRET -5.7.
`COc1cc2oc3ccc(C#Cc4ccccn4)cc3c(=O)c2cc1OC` gave TcdB GH inh 10.6*, BH1578 lux ind 1.9, PriA SSB inh -9.2, CCHFV vOTU inh -15.5 and PrPC TRFRET 3.6.
For CC(=O)c1c(C)[nH]c(C(=O)OCc2ccc([N+](=O)[O-])cc2)c1C the results were TcdB GH inh 1.4, VHR inh abs 52.0*, BH1578 lux ind -0.2, PriA SSB inh 2.1, CCHFV vOTU inh 12.2 and PrPC TRFRET 1.3.
COc1ccc(CNC(=O)c2cc3cccc(OC)c3oc2=N)cc1 was read as TcdB GH inh 0.2, VHR inh abs 53.5*, BH1578 lux ind -4.3, PriA SSB inh 5.0, CCHFV vOTU inh 3.6 and PrPC TRFRET 1.3.
For COc1ccc(C(=O)NNS(=O)(=O)c2ccc(OC)cc2)cc1 the results were TcdB GH inh -5.5, VHR inh abs 58.2*, BH1578 lux ind -0.3, PriA SSB inh -11.7, CCHFV vOTU inh -5.6 and PrPC TRFRET 8.7.
`Oc1cc(Nc2cccnc2)cc2cccnc12` gave TcdB GH inh -8.5, BH1578 lux ind -0.4, PriA SSB inh 89.1*, CCHFV vOTU inh 6.1 and PrPC TRFRET -6.0.
`CC1Oc2ccccc2N(Cc2ccccc2Cl)C1=O` (centres undefined) gave TcdB GH inh 1.7, VHR inh abs 31.2, BH1578 lux ind -2.2 and PriA SSB inh -10.5.
For Cc1ccnc(SCCCNC(=O)Nc2cc(C)on2)n1 the results were PriA SSB inh -7.0.
